Data: article PMC7862700, “An all-to-all approach to the identification of sequence-specific readers for epigenetic DNA modifications on cytosine”

Assays:
Test in all cases: DAPPL (digital affinity profiling via proximity ligation, sequencing); 10 mM Tris-HCl pH 7.5, 50 mM NaCl, 1 mM DTT, 4% glycerol, room temperature, 30 min; GST-TFs on glutathione beads, 16-mer random dsDNA library, 0.1% formaldehyde crosslink after washing; high values mean tight binding
FEV = target: T1, FEV (Homo sapiens, UniProt Q99581 1-238); conditions: protein: recombinant; tags: N-terminal GST; dsDNA, one strand shown
T1 sequence: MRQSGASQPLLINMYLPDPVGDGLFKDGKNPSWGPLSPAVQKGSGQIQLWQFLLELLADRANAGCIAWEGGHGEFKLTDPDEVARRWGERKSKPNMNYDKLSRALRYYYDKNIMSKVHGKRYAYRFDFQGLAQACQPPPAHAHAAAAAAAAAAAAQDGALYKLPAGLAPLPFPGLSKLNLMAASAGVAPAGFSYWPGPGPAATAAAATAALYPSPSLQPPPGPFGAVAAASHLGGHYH
Outline: (§1)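 In yeast, human transcription factors were expressed with a GST fusion, then pulled down on glutathione beads and given DNA barcodes. Pooled with a tag-only sample, they were exposed to 200 nmole of a 16-mer random double-stranded DNA library (Tris/NaCl/DTT/glycerol buffer, room temperature, 30 min), washed, crosslinked with 0.1% formaldehyde, proximity-ligated using BsaI/T4 ligase for 1 h at 37 °C, PCR-amplified and read on an Illumina NextSeq500. Each hexamer's frequency of reads for a factor, divided by the matching frequency for the tag-only sample, gives the binding signal.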

ETV5 = ETV5 (Homo sapiens, UniProt P41161 1-510); conditions: protein: recombinant; tags: N-terminal GST; dsDNA, one strand shown
Outline: as §1

HSF1 = HSF1 (Homo sapiens, UniProt Q00613 1-529); conditions: protein: recombinant; tags: N-terminal GST; chain copies: 3; dsDNA, one strand shown
Outline: as §1

SPIC = target: T2, SPIC (Homo sapiens, UniProt Q8N5J4 1-248); conditions: protein: recombinant; tags: N-terminal GST; dsDNA, one strand shown
T2 sequence: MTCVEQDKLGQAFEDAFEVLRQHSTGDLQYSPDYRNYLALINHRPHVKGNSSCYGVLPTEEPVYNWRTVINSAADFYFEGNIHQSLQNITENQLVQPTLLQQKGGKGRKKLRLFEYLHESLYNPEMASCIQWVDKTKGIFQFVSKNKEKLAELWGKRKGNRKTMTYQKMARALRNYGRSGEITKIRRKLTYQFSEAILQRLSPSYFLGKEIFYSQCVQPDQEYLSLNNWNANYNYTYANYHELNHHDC
Outline: as §1

ELF4 = ELF4 (Homo sapiens, UniProt Q99607 1-663); conditions: protein: recombinant; tags: N-terminal GST; dsDNA, one strand shown
Outline: as §1

ELK4 = target: T3, ELK4 (Homo sapiens, UniProt P28324-2 1-405); conditions: protein: recombinant; tags: N-terminal GST; dsDNA, one strand shown
T3 sequence: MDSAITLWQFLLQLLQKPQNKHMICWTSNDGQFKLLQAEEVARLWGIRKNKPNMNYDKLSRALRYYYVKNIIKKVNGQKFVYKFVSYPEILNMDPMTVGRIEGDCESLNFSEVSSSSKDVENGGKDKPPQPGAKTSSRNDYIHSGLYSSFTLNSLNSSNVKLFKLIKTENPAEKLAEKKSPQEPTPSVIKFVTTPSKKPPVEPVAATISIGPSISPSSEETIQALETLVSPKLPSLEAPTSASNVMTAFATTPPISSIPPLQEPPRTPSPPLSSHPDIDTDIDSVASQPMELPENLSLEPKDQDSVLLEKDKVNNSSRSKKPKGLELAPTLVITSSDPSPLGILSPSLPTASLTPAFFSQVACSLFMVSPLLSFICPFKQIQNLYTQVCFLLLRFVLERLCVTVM
Outline: as §1

ETV2 = target: T4, ETV2 (Homo sapiens, UniProt O00321 1-342); conditions: protein: recombinant; tags: N-terminal GST; dsDNA, one strand shown
T4 sequence: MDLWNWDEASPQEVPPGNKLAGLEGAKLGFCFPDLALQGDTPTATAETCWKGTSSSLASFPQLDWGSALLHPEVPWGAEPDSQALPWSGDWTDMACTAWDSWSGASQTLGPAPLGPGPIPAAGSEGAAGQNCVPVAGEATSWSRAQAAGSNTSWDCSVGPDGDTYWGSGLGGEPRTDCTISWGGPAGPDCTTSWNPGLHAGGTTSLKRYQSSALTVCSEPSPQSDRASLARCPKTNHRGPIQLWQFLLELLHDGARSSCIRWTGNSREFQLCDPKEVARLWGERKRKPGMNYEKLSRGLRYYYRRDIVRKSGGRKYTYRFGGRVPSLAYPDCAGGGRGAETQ
Outline: as §1

ELF3 = target: T5, ELF3 (Homo sapiens, UniProt P78545 1-371); conditions: protein: recombinant; tags: N-terminal GST; dsDNA, one strand shown
T5 sequence: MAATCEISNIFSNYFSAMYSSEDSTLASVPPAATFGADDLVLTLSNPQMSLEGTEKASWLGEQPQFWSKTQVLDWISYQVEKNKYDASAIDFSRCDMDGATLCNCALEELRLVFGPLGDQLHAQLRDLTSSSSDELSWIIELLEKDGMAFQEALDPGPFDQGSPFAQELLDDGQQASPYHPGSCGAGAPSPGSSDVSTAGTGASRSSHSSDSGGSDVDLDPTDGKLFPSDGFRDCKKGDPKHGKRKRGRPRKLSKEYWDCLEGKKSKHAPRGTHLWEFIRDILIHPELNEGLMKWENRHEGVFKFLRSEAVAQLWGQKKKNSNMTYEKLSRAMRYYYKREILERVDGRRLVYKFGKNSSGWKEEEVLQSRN
Outline: as §1

CRX = CRX (Homo sapiens, UniProt O43186 1-299); conditions: protein: recombinant; tags: N-terminal GST; dsDNA, one strand shown
Outline: as §1

ETV1 = ETV1 (Homo sapiens, UniProt P50549 1-477); conditions: protein: recombinant; tags: N-terminal GST; dsDNA, one strand shown
Outline: as §1

ERF = target: T6, ERF (Homo sapiens, UniProt P50548 1-548); conditions: protein: recombinant; tags: N-terminal GST; dsDNA, one strand shown
T6 sequence: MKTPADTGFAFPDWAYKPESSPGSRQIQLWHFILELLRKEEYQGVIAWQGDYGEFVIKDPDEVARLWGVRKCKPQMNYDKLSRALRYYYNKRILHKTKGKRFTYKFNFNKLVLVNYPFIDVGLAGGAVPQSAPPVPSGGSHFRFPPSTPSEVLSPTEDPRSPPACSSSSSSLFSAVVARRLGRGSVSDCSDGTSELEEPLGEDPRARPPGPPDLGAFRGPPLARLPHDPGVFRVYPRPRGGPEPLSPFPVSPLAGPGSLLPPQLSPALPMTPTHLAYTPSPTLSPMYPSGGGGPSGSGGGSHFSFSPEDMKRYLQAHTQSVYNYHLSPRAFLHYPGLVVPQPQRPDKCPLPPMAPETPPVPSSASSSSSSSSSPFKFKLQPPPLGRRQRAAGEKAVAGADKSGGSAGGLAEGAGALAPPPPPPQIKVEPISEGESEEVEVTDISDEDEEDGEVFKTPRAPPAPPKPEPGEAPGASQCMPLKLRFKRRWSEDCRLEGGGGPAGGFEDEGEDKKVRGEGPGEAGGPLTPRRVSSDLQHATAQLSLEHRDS
Outline: as §1

ETV3L = target: T7, ETV3L (Homo sapiens, UniProt Q6ZN32 1-361); conditions: protein: recombinant; tags: N-terminal GST; dsDNA, one strand shown
T7 sequence: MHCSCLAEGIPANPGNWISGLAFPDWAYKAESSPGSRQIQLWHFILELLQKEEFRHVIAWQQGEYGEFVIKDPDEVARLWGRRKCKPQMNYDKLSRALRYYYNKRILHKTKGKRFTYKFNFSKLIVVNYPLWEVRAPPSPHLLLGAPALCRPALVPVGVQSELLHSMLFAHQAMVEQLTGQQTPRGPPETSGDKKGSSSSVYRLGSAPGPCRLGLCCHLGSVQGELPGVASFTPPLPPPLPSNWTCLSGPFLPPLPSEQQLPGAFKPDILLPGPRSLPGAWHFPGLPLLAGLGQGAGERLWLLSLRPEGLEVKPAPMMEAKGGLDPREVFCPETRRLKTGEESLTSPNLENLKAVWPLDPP
Outline: as §1

ETS2 = target: T8, ETS2 (Homo sapiens, UniProt P15036 1-469); conditions: protein: recombinant; tags: N-terminal GST; dsDNA, one strand shown
T8 sequence: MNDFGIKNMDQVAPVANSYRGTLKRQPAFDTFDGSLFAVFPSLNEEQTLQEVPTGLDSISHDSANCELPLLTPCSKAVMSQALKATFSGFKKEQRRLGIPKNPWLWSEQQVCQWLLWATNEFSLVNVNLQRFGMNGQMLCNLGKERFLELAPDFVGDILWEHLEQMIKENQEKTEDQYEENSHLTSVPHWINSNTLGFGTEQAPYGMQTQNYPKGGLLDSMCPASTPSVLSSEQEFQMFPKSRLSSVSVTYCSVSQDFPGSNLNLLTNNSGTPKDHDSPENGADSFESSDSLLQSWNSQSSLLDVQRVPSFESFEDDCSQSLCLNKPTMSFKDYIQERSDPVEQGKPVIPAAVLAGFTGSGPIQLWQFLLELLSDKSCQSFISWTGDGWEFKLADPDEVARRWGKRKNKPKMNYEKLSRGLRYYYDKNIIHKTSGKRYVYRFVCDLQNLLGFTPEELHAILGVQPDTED
Outline: as §1

SPDEF = target: T9, SPDEF (Homo sapiens, UniProt O95238 1-335); conditions: protein: recombinant; tags: N-terminal GST; dsDNA, one strand shown
T9 sequence: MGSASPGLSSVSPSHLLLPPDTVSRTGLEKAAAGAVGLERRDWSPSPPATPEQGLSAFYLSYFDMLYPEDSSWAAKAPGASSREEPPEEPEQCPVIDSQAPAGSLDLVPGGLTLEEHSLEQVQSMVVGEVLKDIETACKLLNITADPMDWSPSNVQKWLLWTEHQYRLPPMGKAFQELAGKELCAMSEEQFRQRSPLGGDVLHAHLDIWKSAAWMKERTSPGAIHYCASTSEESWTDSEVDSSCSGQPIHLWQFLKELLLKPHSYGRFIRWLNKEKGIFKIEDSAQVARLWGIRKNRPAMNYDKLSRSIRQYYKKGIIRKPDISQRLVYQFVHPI
Outline: as §1

ETV7 = target: T10, ETV7 (Homo sapiens, UniProt Q9Y603 1-341); conditions: protein: recombinant; tags: N-terminal GST; dsDNA, one strand shown
T10 sequence: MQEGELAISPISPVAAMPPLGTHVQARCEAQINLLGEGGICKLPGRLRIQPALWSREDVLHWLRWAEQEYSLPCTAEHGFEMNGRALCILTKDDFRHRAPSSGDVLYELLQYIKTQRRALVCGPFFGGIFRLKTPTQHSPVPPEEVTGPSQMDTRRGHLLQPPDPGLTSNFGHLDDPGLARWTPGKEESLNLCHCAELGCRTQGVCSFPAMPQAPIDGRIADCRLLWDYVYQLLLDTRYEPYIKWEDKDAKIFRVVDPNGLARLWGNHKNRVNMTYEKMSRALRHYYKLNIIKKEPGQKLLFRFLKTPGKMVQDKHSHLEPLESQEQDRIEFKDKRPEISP
Outline: as §1

ELF5 = target: T11, ELF5 (Homo sapiens, UniProt Q9UKW6-2 1-255); conditions: protein: recombinant; tags: N-terminal GST; dsDNA, one strand shown
T11 sequence: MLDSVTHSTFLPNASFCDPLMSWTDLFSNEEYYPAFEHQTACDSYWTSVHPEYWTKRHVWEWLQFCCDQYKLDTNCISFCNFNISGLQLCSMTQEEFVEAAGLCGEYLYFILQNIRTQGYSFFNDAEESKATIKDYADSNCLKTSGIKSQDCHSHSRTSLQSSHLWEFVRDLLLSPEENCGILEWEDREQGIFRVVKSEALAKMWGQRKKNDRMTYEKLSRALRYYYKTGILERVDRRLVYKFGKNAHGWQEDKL
Outline: as §1

ETV3 = target: T12, ETV3 (Homo sapiens, UniProt P41162-2 1-143); conditions: protein: recombinant; tags: N-terminal GST; dsDNA, one strand shown
T12 sequence: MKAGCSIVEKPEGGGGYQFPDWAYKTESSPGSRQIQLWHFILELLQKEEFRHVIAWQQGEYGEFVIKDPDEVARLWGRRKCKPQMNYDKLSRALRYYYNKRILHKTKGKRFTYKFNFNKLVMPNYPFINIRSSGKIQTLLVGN
Outline: as §1

ETV6 = ETV6 (Homo sapiens, UniProt P41212 1-452); conditions: protein: recombinant; tags: N-terminal GST; dsDNA, one strand shown
Outline: as §1

ETV1, sequence (P50549 whole entry): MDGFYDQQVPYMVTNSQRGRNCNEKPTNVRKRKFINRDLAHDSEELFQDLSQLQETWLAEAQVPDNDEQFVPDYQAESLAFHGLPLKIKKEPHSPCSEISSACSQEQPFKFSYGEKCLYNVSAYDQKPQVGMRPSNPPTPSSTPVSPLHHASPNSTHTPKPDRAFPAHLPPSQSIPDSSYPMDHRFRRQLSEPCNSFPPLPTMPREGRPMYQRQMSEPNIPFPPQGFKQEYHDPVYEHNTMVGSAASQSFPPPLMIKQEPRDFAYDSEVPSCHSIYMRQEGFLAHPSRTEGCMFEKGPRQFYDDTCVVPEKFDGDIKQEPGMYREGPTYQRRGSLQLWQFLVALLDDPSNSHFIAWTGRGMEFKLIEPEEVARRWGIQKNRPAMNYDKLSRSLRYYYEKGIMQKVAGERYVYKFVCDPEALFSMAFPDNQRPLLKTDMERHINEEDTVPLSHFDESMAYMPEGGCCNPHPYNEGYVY
ELF4, sequence (Q99607 whole entry): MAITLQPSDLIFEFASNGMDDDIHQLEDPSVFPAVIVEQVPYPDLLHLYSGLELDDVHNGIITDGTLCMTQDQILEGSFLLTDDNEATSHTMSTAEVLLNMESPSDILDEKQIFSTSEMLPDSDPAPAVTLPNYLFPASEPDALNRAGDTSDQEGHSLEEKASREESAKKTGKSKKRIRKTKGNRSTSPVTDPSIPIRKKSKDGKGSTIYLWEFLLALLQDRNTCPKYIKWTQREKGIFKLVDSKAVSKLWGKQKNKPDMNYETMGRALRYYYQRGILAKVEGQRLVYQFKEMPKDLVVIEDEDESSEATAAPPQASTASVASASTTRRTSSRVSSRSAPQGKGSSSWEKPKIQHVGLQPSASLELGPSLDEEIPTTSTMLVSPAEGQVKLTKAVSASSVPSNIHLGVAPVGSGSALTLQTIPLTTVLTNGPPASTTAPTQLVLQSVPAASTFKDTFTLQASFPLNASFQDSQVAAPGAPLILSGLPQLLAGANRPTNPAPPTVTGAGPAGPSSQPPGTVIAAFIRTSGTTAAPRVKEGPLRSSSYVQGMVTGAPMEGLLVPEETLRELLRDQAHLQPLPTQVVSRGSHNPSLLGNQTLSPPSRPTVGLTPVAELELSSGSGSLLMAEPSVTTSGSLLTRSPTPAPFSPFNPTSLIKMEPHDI
ETV6, sequence (P41212 whole entry): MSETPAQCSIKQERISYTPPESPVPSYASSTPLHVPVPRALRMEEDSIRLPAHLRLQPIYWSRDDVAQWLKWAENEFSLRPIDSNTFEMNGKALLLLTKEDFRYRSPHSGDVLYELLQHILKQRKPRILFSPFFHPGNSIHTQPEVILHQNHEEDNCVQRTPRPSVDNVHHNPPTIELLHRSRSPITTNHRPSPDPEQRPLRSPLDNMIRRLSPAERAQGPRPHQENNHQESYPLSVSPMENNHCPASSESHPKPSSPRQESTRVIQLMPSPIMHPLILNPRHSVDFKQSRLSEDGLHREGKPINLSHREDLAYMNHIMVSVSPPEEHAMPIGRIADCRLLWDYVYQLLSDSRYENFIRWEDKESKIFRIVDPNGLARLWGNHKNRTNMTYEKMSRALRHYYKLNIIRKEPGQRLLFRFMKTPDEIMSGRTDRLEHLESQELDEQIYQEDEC
ETV5, sequence (P41161 whole entry): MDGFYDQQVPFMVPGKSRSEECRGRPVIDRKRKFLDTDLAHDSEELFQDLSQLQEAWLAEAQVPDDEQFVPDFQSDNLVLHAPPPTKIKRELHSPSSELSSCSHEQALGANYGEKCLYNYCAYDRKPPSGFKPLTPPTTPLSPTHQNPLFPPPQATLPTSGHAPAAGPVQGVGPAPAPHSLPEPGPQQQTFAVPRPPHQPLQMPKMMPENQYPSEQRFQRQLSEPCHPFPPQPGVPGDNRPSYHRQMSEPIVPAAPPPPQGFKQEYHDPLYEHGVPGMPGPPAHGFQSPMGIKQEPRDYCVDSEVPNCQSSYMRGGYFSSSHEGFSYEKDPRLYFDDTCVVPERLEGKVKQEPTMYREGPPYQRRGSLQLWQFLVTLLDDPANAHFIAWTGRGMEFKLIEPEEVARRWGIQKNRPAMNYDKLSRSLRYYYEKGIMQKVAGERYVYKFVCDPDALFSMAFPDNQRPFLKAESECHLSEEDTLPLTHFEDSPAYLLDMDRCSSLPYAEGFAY
HSF1, sequence (Q00613 whole entry): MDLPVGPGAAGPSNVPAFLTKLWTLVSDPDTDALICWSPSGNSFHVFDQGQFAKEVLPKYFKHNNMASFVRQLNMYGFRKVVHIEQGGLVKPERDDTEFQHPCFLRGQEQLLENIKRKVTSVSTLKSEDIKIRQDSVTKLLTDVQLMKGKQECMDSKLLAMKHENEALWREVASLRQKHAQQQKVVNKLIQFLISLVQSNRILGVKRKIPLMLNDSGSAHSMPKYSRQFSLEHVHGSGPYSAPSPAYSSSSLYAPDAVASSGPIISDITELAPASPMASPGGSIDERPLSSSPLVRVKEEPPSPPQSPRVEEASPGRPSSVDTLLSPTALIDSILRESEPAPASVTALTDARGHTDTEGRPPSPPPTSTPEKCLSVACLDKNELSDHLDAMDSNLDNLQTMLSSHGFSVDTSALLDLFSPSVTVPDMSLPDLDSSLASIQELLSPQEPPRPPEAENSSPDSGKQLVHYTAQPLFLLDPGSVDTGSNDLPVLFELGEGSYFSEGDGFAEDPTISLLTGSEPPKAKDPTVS
CRX, sequence (O43186 whole entry): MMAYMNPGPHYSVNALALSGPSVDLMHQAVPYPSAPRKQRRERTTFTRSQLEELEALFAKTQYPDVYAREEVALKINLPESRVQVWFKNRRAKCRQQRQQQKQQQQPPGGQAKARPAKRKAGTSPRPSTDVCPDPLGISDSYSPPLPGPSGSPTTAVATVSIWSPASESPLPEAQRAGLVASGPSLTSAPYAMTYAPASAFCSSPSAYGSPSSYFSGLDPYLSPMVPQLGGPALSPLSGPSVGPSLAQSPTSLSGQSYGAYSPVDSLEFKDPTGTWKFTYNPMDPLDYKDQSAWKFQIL

How did the binding signal (FEV) turn out when TCTATA was run?
The binding signal was 1.15 fold enrichment (6-mer frequency, TF over GST control).

What about the binding signal (ETV5) of the same sequence?
The binding signal was 1.17 fold enrichment (6-mer frequency, TF over GST control).

And the binding signal (HSF1)?
Its binding signal is 1.4 fold enrichment (6-mer frequency, TF over GST control).

What about the binding signal (SPIC) of the same sequence?
The binding signal was 1.26 fold enrichment (6-mer frequency, TF over GST control).

What about the binding signal (ELF4) of the same sequence?
The binding signal was 1.23 fold enrichment (6-mer frequency, TF over GST control).

And the binding signal (ELK4)?
The binding signal was 1.24 fold enrichment (6-mer frequency, TF over GST control).

And the binding signal (ETV2)?
Its binding signal is 1.03 fold enrichment (6-mer frequency, TF over GST control).

And the binding signal (ELF3)?
The binding signal was 1.08 fold enrichment (6-mer frequency, TF over GST control).

What about the binding signal (CRX) of the same sequence?
Its binding signal is 1.36 fold enrichment (6-mer frequency, TF over GST control).

What about the binding signal (ETV1) of the same sequence?
Its binding signal is 1.08 fold enrichment (6-mer frequency, TF over GST control).

What about the binding signal (ERF) of the same sequence?
Its binding signal is 1.15 fold enrichment (6-mer frequency, TF over GST control).

And the binding signal (ETV3L)?
Its binding signal is 1.09 fold enrichment (6-mer frequency, TF over GST control).

And the binding signal (ETS2)?
The binding signal was 1.2 fold enrichment (6-mer frequency, TF over GST control).

What about the binding signal (SPDEF) of the same sequence?
The binding signal was 1.15 fold enrichment (6-mer frequency, TF over GST control).

And the binding signal (ETV7)?
The binding signal was 1.1 fold enrichment (6-mer frequency, TF over GST control).

And the binding signal (ELF5)?
The binding signal was 1.08 fold enrichment (6-mer frequency, TF over GST control).

And the binding signal (ETV3)?
Its binding signal is 1.06 fold enrichment (6-mer frequency, TF over GST control).

What about the binding signal (ETV6) of the same sequence?
The binding signal was 1.07 fold enrichment (6-mer frequency, TF over GST control).
